Source: PubChem BioAssay (National Center for Advancing Translational Sciences (NCATS))
An excerpt weighted towards active compounds, which were near 7.9% of everything screened.
HT1080-NT tox: kills 2HG-producing HT-1080-NT fibrosarcoma cells; HT-1080-NT fibrosarcoma viability, CellTiter-Glo ATP luminescence, 48 h; Potency, µM (series often up to 46.1 µM), hits mostly cytotoxic; hit rate 1.6% among 360,000; AID 686970;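 note: NT is the 2HG producing partner of a matched IDH1 knockdown line; nearly all actives have a fitted effect of over 55% in size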
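HT-1080-NT; 750 cells/well; 5% FBS RPMI; 48 h compound, 37 degrees C; CellTiter-Glo luminescence; curve fitting and curve-class assignment.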
KB-3-1 tox: kills parental KB-3-1 adenocarcinoma cells | KB-3-1 viability, CellTiter-Glo ATP luminescence, 72 h | Potency, µM (top dose mostly 46.1 µM), usual class: cytotoxic | hit rate 1.4% among 400,000 | AID 1347075; note: nearly all actives have a fitted effect of over 60% in size
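Multi-concentration cytotoxicity screen in KB-3-1 cells grown in DMEM lacking phenol red with 10% FBS. After 72 h at 37 °C with compound, ATP-dependent luminescence was recorded.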
SW480 rerep: inducers of DNA re-replication in SW480 colon cancer cells; SW480 DNA re-replication, Hoechst DNA content imaging, 48 h; Potency, µM (titrated, usually from 46.1 µM), most hits filed as activators; hit rate 1.8% among 340,000; AID 624297; note: nearly all actives have a fitted effect of over 55% in size
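First, 250 cells per well were seeded. Next, compound or vehicle (23 nL) was pinned in, plates sat 48 hr at 37 C. Finally Hoechst was added for 40 min before fluorescence scanning.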
KB-V1 MDR tox: kills drug-selected multidrug resistant KB-V1 cells; Potency, µM (series often up to 46.1 µM), actives largely listed as cytotoxic; AID 1347076; KB-V1 MDR cells viability, CellTiter-Glo, 72 h; hit rate 3.4% among 400,000; note: nearly all actives have a fitted effect of over 60% in size
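Potencies derive from concentration-effect curves fitted to normalized luminescence (CellTiter-Glo) of KB-V1 cells treated for 72 h at 37 degrees C in phenol-red-free DMEM containing 10% FBS.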
HT1080 IDH1KD tx: HT-1080 IDH1 knockdown cell toxicity (counter line); HT-1080 IDH1 knockdown viability, ATP luminescence, 48 h; Potency, µM (highest dose often 46.1 µM), actives largely listed as cytotoxic; hit rate 2% among 360,000
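Viability of IDH1-knockdown HT-1080 fibrosarcoma cells was assessed by CellTiter-Glo after 48 h at 37 °C with titrated compound; concentration-effect curves were classified by fit quality and response size.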
MCF10A rereplic: induces DNA re-replication in MCF 10a normal breast cells; Potency, µM (titrated, usually from 46.1 µM), usual class: activators; MCF 10A DNA re-replication, Hoechst nuclear intensity, 48 h; hit rate 2.9% among 350,000; note: nearly all actives have a fitted effect of over 50% in size
Large screens that a line does not name were inactive. Calls come from the whole dose curve; as a rule, active = well fitted curve in the direction sought with a large enough effect; inconclusive = small, poorly fitted or top-dose-only effect, or another doubt; inactive = no such curve, though single readings can be large; an effect the other way counts as inactive or inconclusive.

Cc1ccc(NC(=O)c2sc3nc(N4CCOCC4)c4c(c3c2N)CC(C)(C)OC4)cc1	MCF10A rereplic inconclusive
CC(=O)/C(=C/N(C)C)C(=O)Nc1ccc(Cl)cc1Cl	SW480 rerep inconclusive, HT1080 IDH1KD tx inconclusive, MCF10A rereplic 18µM
Cc1cccc(-n2c(=O)c3ccccc3n(Cc3ccccc3)c2=O)c1	none (no result: HT1080-NT tox, SW480 rerep, HT1080 IDH1KD tx, MCF10A rereplic)
CCN1CCN(c2ncc(C(=O)Nc3ccccc3C(=O)OC)c3ccccc23)CC1	HT1080-NT tox 20.6µM, KB-3-1 tox inconclusive, SW480 rerep inconclusive, KB-V1 MDR tox inconclusive, HT1080 IDH1KD tx inconclusive, MCF10A rereplic inconclusive
Brc1ccc(-c2nnc(-c3ccccc3)c(N3CCSCC3)n2)cc1	KB-V1 MDR tox inconclusive
Cc1ccc(S(=O)(=O)N2c3ccccc3CC2C)cc1 (stereo unspecified)	HT1080-NT tox inconclusive, SW480 rerep inconclusive, HT1080 IDH1KD tx inconclusive, MCF10A rereplic inconclusive
OCCN1CCN(CC#CCC(c2ccccc2)c2ccccc2)CC1	none
O=C(N/N=C/c1cccc2nccnc12)c1ccccc1O	HT1080-NT tox inconclusive, KB-3-1 tox inconclusive, SW480 rerep 15µM, MCF10A rereplic inconclusive
COc1ccc(CNC(=O)CCCn2ccc3cc(S(=O)(=O)N4CCCC4)ccc32)cc1	HT1080-NT tox inconclusive, KB-3-1 tox inconclusive, SW480 rerep 7.31µM, KB-V1 MDR tox inconclusive, HT1080 IDH1KD tx inconclusive, MCF10A rereplic 20.6µM
O=[N+]([O-])c1cc(S(=O)(=O)N2CCCCCC2)ccc1F	HT1080-NT tox inconclusive, KB-3-1 tox inconclusive, HT1080 IDH1KD tx inconclusive, MCF10A rereplic 4.6µM (no result: SW480 rerep)
CC(C)CN(C(=O)COc1ccccc1C(=O)NCc1ccccc1)C1CCS(=O)(=O)C1 (stereo unspecified)	none (no result: SW480 rerep, MCF10A rereplic)
O=C(Cc1ccccc1)Nc1cccc(-c2nnc(-c3ccco3)o2)c1	MCF10A rereplic inconclusive
O=C(NCCc1ccccc1)c1cccc2c1C(=O)N(C1CCCCC1)C2	none
NS(=O)(=O)c1ccc(-c2ccc(/C=C3\C(=O)Nc4cc(Cl)ccc43)o2)cc1	SW480 rerep inconclusive, MCF10A rereplic inconclusive
CC1CCCC(NC(=S)NC(=O)c2ccco2)C1C (stereo unspecified)	KB-V1 MDR tox 18µM
O/C(=C\c1nc2ccccc2nc1/C=C(\O)c1ccccc1)c1ccccc1	HT1080-NT tox 20.6µM, HT1080 IDH1KD tx inconclusive
O=C(NCCc1c[nH]c2ccccc12)c1[nH]c(C(F)(F)F)nc1-c1ccccc1	none (no result: SW480 rerep, MCF10A rereplic)
Cc1nc(NC(=O)c2ccccc2)sc1-c1csc(NCc2ccccc2)n1	none
COc1ccccc1N=C(C)C1=C(O)CC(c2ccccc2)CC1=O (stereo unspecified)	HT1080-NT tox inconclusive, KB-3-1 tox inconclusive, SW480 rerep 2.1µM, KB-V1 MDR tox 1.5µM, HT1080 IDH1KD tx inconclusive, MCF10A rereplic inconclusive
CCN1C(=O)C2(Nc3ccccc3-c3nc4ccccc4n32)c2cc(OC)ccc21 (stereo unspecified)	KB-3-1 tox inconclusive, KB-V1 MDR tox 13µM
Cc1cc(C(=O)CSc2n[nH]c(N)n2)c(C)n1-c1ccc(F)cc1	HT1080-NT tox inconclusive, KB-3-1 tox inconclusive, KB-V1 MDR tox 16.4µM
COc1ccc(OC)c2sc(N3CCc4ccccc4C3)nc12	KB-V1 MDR tox inconclusive
CCOC(=O)c1[nH]c(C)c(C(=O)N2CCc3ccccc32)c1C	HT1080-NT tox inconclusive, KB-3-1 tox 0.326µM, SW480 rerep 0.517µM, KB-V1 MDR tox 0.326µM, HT1080 IDH1KD tx 1.03µM, MCF10A rereplic 0.411µM
O=C(NNC(=O)c1csc(N2CCOCC2)n1)c1cccnc1	none
COc1ccc(OC)c(/C=C/C(=O)N2C(=O)c3cccc(N)c3C2=O)c1	HT1080-NT tox inconclusive, KB-3-1 tox inconclusive, SW480 rerep inconclusive, KB-V1 MDR tox inconclusive, HT1080 IDH1KD tx 16µM, MCF10A rereplic 18µM
Cc1ccc(-c2nc3ccccc3o2)cc1NC(=S)NC(=O)c1cccs1	MCF10A rereplic inconclusive
COc1cccc2c1C(=O)C=C(C)C2=O	HT1080-NT tox 18µM, KB-3-1 tox inconclusive, SW480 rerep inconclusive, KB-V1 MDR tox inconclusive, HT1080 IDH1KD tx inconclusive, MCF10A rereplic 23µM
O=C(NC(=S)Nc1cccc(Cl)c1N1CCCCC1)c1ccco1	HT1080-NT tox 11µM, SW480 rerep 18µM, HT1080 IDH1KD tx inconclusive, MCF10A rereplic inconclusive
CCOC(=O)CN1N=C(/C=C/c2ccc(OCC)cc2)CCC1=O	KB-V1 MDR tox inconclusive
COc1ccc2nc3ccccc3[n+]([O-])c2c1	none
CCC(C)Nc1c2c(nc3c(-c4ccccc4)c(C)nn13)CCC2 (stereo unspecified)	KB-V1 MDR tox 9.2µM, HT1080 IDH1KD tx inconclusive, MCF10A rereplic inconclusive
CN(C)c1ccc(N=Nc2nc3ccccc3n2C)cc1	SW480 rerep inconclusive, KB-V1 MDR tox inconclusive
